Source: PubChem BioAssay
Only some compounds are listed: those with a hit (about 4.5% of all), similar ones and a draw of the others.
697 NFkB inh = inhibitors of the PMA/ionomycin-induced NF-kB reporter in 697 B cells; actives 0.33% (n = 330,000); AID 435022; 697 B-cell NF-kB luciferase reporter, 16 h; inhibition, % at 4 µM; in the data active = inhibition above about 35%
CSC inhib = blocks cancer stem cells; actives 1.1% (n = 300,000); cancer stem cell-like cells viability, luminescence; inhibition, % at 7.5 µM; in the data active = inhibition above about 75%; tested in HMLE shEcad cells
Jurkat NFkB inh = lowers PMA/ionomycin-induced NF-kB signal in Jurkat cells. PMA/ionomycin-induced NF-kB luciferase reporter, luminescence. inhibition, % at 4 µM. actives 0.53% (n = 330,000); in the data active = inhibition above about 50%
aSyn UTR inh = MLPCN primary screen, SNCA 5' untranslated region; actives 0.82% (n = 300,000); alpha-synuclein 5'UTR reporter, inhibitor activity; inhibition, % (tested at 7.5 µM); in the data active = inhibition above about 60%;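 also: H4 neuroglioblastoma cells stably carrying SNCA 5'UTR luciferase fusion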
Gli-Sufu block = Gli-Sufu pathway antagonism; AID 588413; actives 0.74% (n = 340,000); Sufu-KO-LIGHT fibroblasts, Gli luciferase reporter luminescence; inhibition, % at 5 µM;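 active = inhibition above about 55%, limit read from the data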
Mdm2 MdmX PPI = human Mdm2/MdmX binding inhibition; SaOS-2 split-luciferase Mdm2/MdmX complementation, luminescence; AID 485346; O15151+Q00987; inhibition, % at 8 µM; actives 3% (n = 330,000);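 active = inhibition of at least 50% at 8 µM in the primary screen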
Jurkat NFkB conf = inhibitors of the PMA/ionomycin-induced NF-kB reporter in Jurkat cells, retest; shares compounds with Jurkat NFkB inh; Jurkat NF-kB luciferase, 16 h; inhibition, % at 4 µM; actives 27% (n = 2,700); AID 435020;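 active = inhibition reaching about 45% at 4 µM in either replicate, limit read from the data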
Of the large screens only hits and unclear results are named; the others gave an inactive call (follow-up assays come after a bar, where shown).

O=C(COc1ccc(Cl)cc1Cl)OCC(=O)N1CCCc2ccccc21	none
CC(=NCCc1c(C)[nH]c2ccc(OC(F)(F)F)cc12)C1=C(O)CC(c2ccccc2)CC1=O (stereo not drawn)	Jurkat NFkB inh 57.0 | Jurkat NFkB conf inactive
COc1ccc(S(=O)(=O)N2CCC(C(=O)NCc3ccncc3)CC2)cc1C	none
COc1ccc(NC(=O)C(=O)NCCC2CCCCN2S(=O)(=O)c2ccc(F)cc2)cc1 (stereo not drawn)	Jurkat NFkB inh 59.7 | Jurkat NFkB conf inactive
CCCc1cc(C(=O)Nc2cc(C)ccc2O)no1	Jurkat NFkB inh 92 | Jurkat NFkB conf 61
O=C(NCc1cccnc1)c1ccc(COc2ccccc2Cl)o1	Jurkat NFkB inh 56 | Jurkat NFkB conf inactive
COc1cc2nc(N(C)C)nc(N)c2cc1OC	none
Cc1cccc(NC(=S)c2nc3ccccc3s2)c1	none | Jurkat NFkB conf inactive
Cc1c(Cl)cccc1NC(=O)COC(=O)Cn1cnc2c1c(=O)n(C)c(=O)n2C	none (no result: aSyn UTR inh)
Fc1ccccc1CSc1nnc(-c2ccccc2)o1	none | Jurkat NFkB conf inactive
CCC1CCCCN1C(=O)Nc1cc(Cl)ccc1OC (stereo not drawn)	none
CC1CCN(Cc2c(C(=O)N/N=C/c3ccc(OC(C)C)cc3)nnn2-c2nonc2N)CC1	none
Cc1ccccc1OCC(=O)O/N=C(\N)Cc1cccs1	none (no result: CSC inhib)
NS(=O)(=O)c1ccc2nc(NC(=O)Nc3ccccc3F)sc2c1	none | Jurkat NFkB conf inactive
CC(C)[C@@]1(c2ccccc2)ON(c2ccccc2C(F)(F)F)C1=O	none (no result: aSyn UTR inh, Gli-Sufu block)
C=C1CCN([C@@H](CC(C)C)C(=O)NCCC(C)C)S(=O)(=O)c2ccccc21	none
CCOC(=O)c1sc(=NC(=O)c2ccc(Cl)s2)n(C)c1C	none | Jurkat NFkB conf inactive
CC#CC(=O)N1CCC(n2nccc2NC(=O)c2ccc3c(c2)OCO3)CC1	Jurkat NFkB inh 74.0 | Jurkat NFkB conf inactive
Cc1ccc(NC(=S)N2CCN(Cc3ccc4c(c3)OCO4)CC2)c(C)c1	none
COc1ccc(NC(=S)N/C(=N/CS(=O)(=O)c2ccccc2)c2ccccc2)cc1	none | Jurkat NFkB conf inactive
O=C(Nc1ccncc1)c1ccc(Cl)c(S(=O)(=O)N2CCc3ccccc32)c1	Jurkat NFkB inh 60 | Jurkat NFkB conf 79
N#CC1=C(N)Oc2ccc3ccc(O)cc3c2C1c1ccsc1 (stereo not drawn)	none (no result: 697 NFkB inh, CSC inhib, Jurkat NFkB inh, Mdm2 MdmX PPI)
Cn1c(SCC(=O)N2CCOCC2)nc(O)cc1=O	none
Cc1nn(CCCC(=O)Nc2cc(Oc3ccccc3)cc([N+](=O)[O-])c2)c(C)c1[N+](=O)[O-]	none
Cc1cc(CN(C)C(=O)CC2C(=O)NCCN2Cc2ccc(-c3ccccc3)cc2)on1 (stereo not drawn)	none
O=C(Nc1ccccc1)c1ccc(-c2ccccc2)s1	none | Jurkat NFkB conf inactive
Cc1c(C(=O)C(=O)N2c3ccc(F)cc3CCC2C)c2ccccc2n1C (stereo not drawn)	Jurkat NFkB inh 65, aSyn UTR inh 62 | Jurkat NFkB conf inactive
Cc1ccc(-c2nc(N)c3c(-c4ccc(C)cc4)nn(C(C)(C)C)c3n2)cc1	none
CCN(CCCNC(=O)CCNC(=O)Cn1cnc2ccccc2c1=O)c1ccccc1	none
Cn1c(C(=O)Nc2ccc3c(c2)OCCO3)cc2sccc21	none | Jurkat NFkB conf inactive
O=c1c2ccccc2oc2ccc(Oc3ccccc3)cc12	none | Jurkat NFkB conf inactive
C=CCC[C@@H](Cc1ccc(F)cc1)C(=O)OC[C@@H](NC(=O)[C@H](CC=C)CC(=O)N(CCO)Cc1ccccc1)c1ccccc1	none (no result: aSyn UTR inh)
CCC(=O)N1CCc2cc(S(=O)(=O)Nc3ccccc3C)ccc21	none
COc1ccc(CCN(C)CC(O)c2ccccc2)cc1OC (stereo not drawn)	none
OC[C@@H]1[C@@H](c2ccccc2)C(c2ccccc2)=NN1c1ccccc1	none (no result: CSC inhib, Jurkat NFkB inh, aSyn UTR inh)
CC(=NCCc1c(C)[nH]c2ccc(C)cc12)C1=C(O)CC(c2ccccc2)CC1=O (stereo not drawn)	Jurkat NFkB inh 56.1 | Jurkat NFkB conf inactive
COc1cccc(NC(=O)c2cnn(-c3ccccc3)c2C)c1	none | Jurkat NFkB conf inactive
COc1ccc(-c2cn3cc(C)ccc3n2)cc1Br	none | Jurkat NFkB conf inactive
CCc1ccc(NC(=O)C(=O)c2cn(CC(=O)N3CCCCC3)c3ccccc23)cc1	none
CCN(CC(=O)Nc1ccccc1C(F)(F)F)C(=O)CCS(=O)(=O)c1ccc(Cl)cc1	none
CC(=O)CSc1nc2ccc(Nc3nc(N4CCOCC4)nc(N4CCOCC4)n3)cc2s1	none
CC(C)CCn1c(=O)c2ccccc2n2c(CN3CCOCC3)nnc12	none
COc1cc(/C=C/C(=O)c2ccc(F)cc2)cc(OC)c1OC	none
